The source of these data is ChEMBL document CHEMBL1961873, “Compounds: GSK PKIS; Assays: Nanosyn kinase panel” (2012).
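Further: each value is an averaged percent inhibition of SRC.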

The target in this assay is Proto-oncogene tyrosine-protein kinase Src (Homo sapiens) (UniProt P12931). Particulars: at 1 µM.
Sequence of Proto-oncogene tyrosine-protein kinase Src (Homo sapiens) (P12931 2-536 limits assumed): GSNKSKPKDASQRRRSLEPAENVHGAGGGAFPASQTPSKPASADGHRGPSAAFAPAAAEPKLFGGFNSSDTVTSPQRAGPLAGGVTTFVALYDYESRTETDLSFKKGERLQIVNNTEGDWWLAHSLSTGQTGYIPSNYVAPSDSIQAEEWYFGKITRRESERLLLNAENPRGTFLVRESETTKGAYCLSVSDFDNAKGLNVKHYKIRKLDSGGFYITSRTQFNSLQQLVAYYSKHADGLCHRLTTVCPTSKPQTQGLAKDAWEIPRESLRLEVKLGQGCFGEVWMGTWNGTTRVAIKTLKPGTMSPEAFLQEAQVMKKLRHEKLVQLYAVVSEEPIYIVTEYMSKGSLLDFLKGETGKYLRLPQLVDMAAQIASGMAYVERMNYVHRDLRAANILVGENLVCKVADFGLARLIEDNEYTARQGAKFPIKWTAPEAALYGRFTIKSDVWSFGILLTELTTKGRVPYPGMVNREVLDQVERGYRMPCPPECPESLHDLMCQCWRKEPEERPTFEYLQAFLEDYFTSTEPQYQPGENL
In the case of `[O-][S+]1CCN(Cc2ccc(-c3ccc4ncnc(Nc5ccc(OCc6ccccc6)c(Cl)c5)c4c3)o2)CC1`, the inhibition worked out at 6.34%.

For the molecule `C[C@@H](Oc1cc(-n2cnc3ccc(OCC4CCN(C)CC4)cc32)sc1C(N)=O)c1ccccc1C(F)(F)F`, the inhibition was 21.3%.

`O=S(=O)(CCOCc1ccc(-c2ccc3ncnc(Nc4ccc(OCc5cccc(F)c5)c(Cl)c4)c3c2)o1)c1ccccc1`: the inhibition worked out at 0.4%.

In the case of `CCn1c(-c2nonc2N)nc2ccc(F)cc21`, the inhibition came to 9.9%.

In the case of `CC(C)c1ccc(Nc2nccc(-c3cnn4ncccc34)n2)cc1`, the inhibition came out at 13.4%.

Take `CN(c1ccc(NC(=O)Nc2ccc(OC(F)(F)F)cc2)cc1)c1ccnc(Nc2cccc(S(N)(=O)=O)c2)n1`: the inhibition was 86.5%.

For `NS(=O)(=O)c1ccc(N/N=C2\C(=O)Nc3ccc(Cl)cc32)cc1`, the inhibition turned out to be 14.1%.

On to `COc1cccc(-n2ncc3c(N/N=C/c4ccc(S(C)(=O)=O)cc4)ncnc32)c1`, for which the inhibition came to 77.4%.

Consider `CC(C)c1ccc2c(c1)NC(=O)/C2=N/Nc1ccc(S(N)(=O)=O)cc1`, for which the inhibition worked out at 14%.

As to `Cc1cc(Cl)cc2c1NC(=O)C2=NNc1ccc(S(N)(=O)=O)cc1`, the inhibition stood at 5.85%.

On to `c1ccc(Cc2nc3ccc(Nc4ncnc5ccccc45)cc3[nH]2)cc1`, for which the inhibition was 12.8%.

Consider `N#Cc1c(NC(=O)c2ccccc2F)sc2c1CCCC2`, for which the inhibition was -4.48%.

With `CN(C)c1cc2c(Nc3ccc4c(cnn4Cc4ccccc4)c3)ncnc2cn1`, the inhibition was 13.1%.

On to `Nc1nccc(-c2c(-c3ccc(F)cc3)ncn2CCCN2CCOCC2)n1`, for which the inhibition is 8.77%.

For `Cc1ccc(NC(=O)CC2CC2)cc1-c1ccc(C(=O)NCC2CC2)cc1`, the inhibition came to 8.28%.

Turning to `CCn1c(-c2nonc2N)nc2c(C#CC(C)(C)O)nc(OCCNC)cc21`, the inhibition was found to be 11.9%.

In general, inhibition refers to the relative decrease from the control value, in per cent.
